Tested on: FLT3
Details: concentration: 1 μM,replicates: in singlicate; n = 1
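Further: KINOMEscan kinase panel screen.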

Row | SMILES | %Inh [%]
1 | COc1ccc(Nc2nccc(N3CCC(NC(=O)c4cccc(C#N)c4)C3)n2)cc1 (stereo not shown) [GSK1379730] | 18
2 | C[C@@H](Oc1cc(-n2cnc3cc(-c4cnn(C)c4)ccc32)sc1C(N)=O)c1ccccc1Cl [GSK580432] | 99.4
3 | O=C(Nc1n[nH]c2cc(-c3ccco3)ccc12)C1CC1 [SB-737447] | 59
4 | COC(=O)Nc1nc2cc(Oc3ccc(NC(=O)Nc4cc(C(F)(F)F)ccc4Cl)cc3)ccc2[nH]1.Cl [GW697465] | 99.1
5 | Cc1cccc2c(-c3ccncc3)c(-c3ccc(F)cc3)nn12.Cl [GW461487] | 0
6 | O=c1[nH]cc(-c2ccc(O)cc2)c2sc(-c3ccncc3)cc12 [GSK1033723] | 0
7 | COc1cccc(CNC(=O)NC2CCN(c3ccnc(Nc4cc(OC)c(OC)c(OC)c4)n3)C2)c1 (stereo not shown) [GSK1379765] | 47
8 | COc1cccc(OC)c1C(=O)Nc1cccc(-c2nn3ccccc3c2-c2ccnc(Nc3cccc(F)c3)n2)c1 [GSK361065] | 49
9 | CC(=O)Nc1nc2cnc(Nc3cc(NC(=O)c4cccc(CC(C)(C)C#N)c4)ccc3C)nc2s1 | 8
10 | CC(C)S(=O)(=O)N1CCN(Cc2ccc3c(c2)nc(NC(=O)c2ccsc2)n3C[C@H](O)c2ccccc2)CC1 [GW635815] | 98
11 | Cc1ccc(Nc2ccnc(Nc3ccc4c(c3)CS(=O)(=O)C4)n2)cc1O.Cl [GW579362] | 99
12 | Cc1nnc(-c2ccc3occ(-c4ccc(S(C)=O)cc4)c3n2)o1 (stereo not shown) | 0
13 | O=C(Nc1cccc(C(F)(F)F)c1)c1cccc(Oc2ccc3nccn3n2)c1 | 18
14 | CCCC(=O)Nc1n[nH]c2ncccc12 [SB-601436] | 13
15 | C[C@@H]1CNc2c(sc3ccc4nc(-c5ccc(O)cc5)ccc4c23)C(=O)N1 | 16
16 | COC(=O)c1cccc(NC(=O)NC2CCN(c3ccnc(NCc4ccc(F)cc4)n3)CC2)c1 [GSK1379860] | 0
17 | CC(=O)Nc1ccc(-c2cc3ncnc(SCC(=O)O)c3s2)cc1 | 39
18 | NC(=O)c1ccc(-c2cc3ncnc(SCC(=O)O)c3s2)cc1 | 20
19 | C[C@@H]1CCN(C(=O)N2CCCC2)C[C@@H]1N(C)c1ncnc2[nH]ccc12 | 38

Row | SMILES | %Inh [%]
20 | CCn1c(-c2nonc2N)nc2cncc(Br)c21 [SB-738004] | 0
21 | Cc1ccc(CC(=O)N2CCc3cc(-c4cn(C)c5ncnc(N)c45)ccc32)cc1 [GSK2634758] | 40
22 | Nc1nccc(-c2ccc3c(N)n[nH]c3c2)n1 [GSK1034945] | 0
23 | COc1cccc(C2=C(Nc3cccc(Cl)c3)C(=O)NC2=O)c1 [SB-341556] | 0
24 | Cc1n[nH]c2cc(Nc3ccnc(Nc4cccc(CN5CCOCC5)c4)n3)ccc12 [GW682569] | 68
25 | Cl.Cl.NC[C@H](CC1CCCCC1)NC(=O)c1ccc(-c2ccnc3[nH]ccc23)s1 [GSK1581428] | 91.9
26 | COc1cc2c(Nc3ccc(NC(=O)c4ccccc4)cc3)ncnc2cc1OCCCN1CCOCC1 [GSK301329] | 35
27 | C[C@@H](Oc1cc(-n2cnc3ccc(-c4ccncc4)cc32)sc1C(N)=O)c1ccccc1Cl [GSK483724] | 53
28 | NC(=O)Nc1sc(-c2ccc(F)cc2)cc1C(N)=O [GW789449] | 50
29 | CN(c1ccc2c(c1)nc(NCc1ccc(F)cc1)n2C)c1ccnc(Nc2ccc(CS(C)(=O)=O)cc2)n1.Cl [GW813244] | 98.3
30 | c1ccc(Oc2ccc(Nc3ccnc4ccc(-c5ccccn5)cc34)cc2)cc1 [GW407034] | 0
31 | CS(=O)c1ccc(-c2coc3ccc(-c4n[nH]c(=O)o4)cc23)cc1 (stereo not shown) | 16
32 | CCN1CCN(CCCC(=O)Nc2n[nH]c3nc(-c4ccc(O)cc4)c(Br)cc23)CC1 [SB-731579] | 61
33 | CC(=O)c1c(-c2ccncc2)[nH]c(-c2ccncc2)c1C [GW493036] | 0
34 | CSc1nccc(-c2c(-c3ccc(F)cc3)ncn2CCCN2CCOCC2)n1.Cl [SB-217146] | 0
35 | CN1CCN(CCNc2nc3cc(Oc4ccc(NC(=O)Nc5cc(C(F)(F)F)ccc5F)cc4)ccc3[nH]2)CC1.Cl.Cl [GW768504] | 98.1
36 | C[C@@H](Oc1cc(-n2cnc3cc(-c4ccncc4)ccc32)sc1C(N)=O)c1ccccc1Cl [GSK479719] | 97.3
37 | O=C(Nc1cccc(Oc2ccc3nccn3n2)c1)Nc1cccc(C(F)(F)F)c1 | 59
